Inconclusive results are not listed. Where a call stands in place of a potency, no number is given. Calls of active or inactive are those of the source. The call rests on the fitted dose curve; in most records, active means well fitted inhibition curve with a large enough effect; inconclusive means small, poorly fitted or top-dose-only effect; inactive means flat fitted curve, though single readings scatter.
Molecular target: Calcium and integrin-binding protein 1 (Homo sapiens) (UniProt Q99828)
Sequence (Q99828 whole entry, looked up): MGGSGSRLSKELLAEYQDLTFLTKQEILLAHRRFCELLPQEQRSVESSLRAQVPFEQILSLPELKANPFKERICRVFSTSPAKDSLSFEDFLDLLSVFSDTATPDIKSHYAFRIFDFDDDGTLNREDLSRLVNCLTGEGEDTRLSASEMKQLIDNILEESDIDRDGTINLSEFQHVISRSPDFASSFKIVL
Assay: Primary qHTS for Identification of Calcium Integrin Binding Protein 1 (CIB1) Competitor (AID 1508620);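 further: GST tagged CIB1 binding a fluorescein labelled alphaIIb integrin peptide tracer; top concentration of the series differs between compounds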
Settings: CIB1-GST / FITC-alphaIIb peptide fluorescence polarization; series mostly up to 114 µM
Summary of the method: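 CIB1-GST (1 uM final) and compound incubated 15 min at room temperature before adding FITC-alphaIIb peptide tracer (100 nM final). Competition for binding read by fluorescence polarization (ex 480, em 540) after another 15 min at room temperature.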

| Structure (SMILES) | Potency |
| --- | --- |
| O=C(O)c1ccc2c(c1)C(=O)N(CCc1ccc(O)cc1)C2=O | inactive |
| CC(=O)NC(c1cccs1)c1cc(F)c2cccnc2c1O (configuration not stated) | inactive |
| CN(C)[S+](=O)([O-])c1ccc(-c2ccc(=O)n(CC(=O)NCCc3ccccc3)n2)cc1 | inactive |
| CCc1cccc(Nc2nn3c(=O)c4ccccc4nc3s2)c1 | inactive |
| c1csc(CNc2ncnc3ccc(-c4ccc5c(c4)OCO5)cc23)n1 | inactive |
| Cc1cc2c(s1)c1cnn(Cc3cc(OC(F)(F)F)ccc3F)c(=O)c1n2C | inactive |
| COc1cccc(C2c3c(ncn(-c4cccc(Br)c4)c3=N)Oc3ccc4ccccc4c32)c1 (configuration not stated) | inactive |
| Cn1c2cc(C#N)sc2c2cnn(Cc3ccc(F)cc3)c(=O)c21 | inactive |
| O=C(NCc1nnc(C(=O)Nc2ccc(C(F)(F)F)cc2Cl)o1)c1ccccc1 | inactive |
| Cc1cccc(CNc2ccnc(-c3ccc(F)cc3F)n2)c1 | inactive |
| CC(=O)c1ccccc1-c1ncc(C)c(NCC2CCN(c3cccnc3)CC2)n1 | inactive |
| O=S(=O)(Nc1ccc(C2CCNCC2)cc1)c1ccc(NCc2cccc(Cl)c2O)cc1 | inactive |
| N#Cc1nc(NCCCO)nc(Nc2ccccc2)n1 | inactive |
| COc1ccc(-c2ccc(=O)n(CC(=O)NCCc3ccccc3)n2)cc1 | inactive |
| O=[S+]([O-])(c1ccc2c(c1)OCCO2)N1CCN([S+](=O)([O-])c2ccc(F)cc2Br)CC1 | inactive |
| NC(=O)c1ccc(C[C@H](C(=O)O)N2C(=O)c3ccc(C(=O)O)cc3C2=O)cc1 | inactive |
| N#Cc1cccc(-c2csc(N3CCC(C(N)=O)CC3)n2)c1 | inactive |
| CC(=O)Nc1ccc(-c2csc(N3CCC(C(N)=O)CC3)n2)cc1 | inactive |
| Cc1cc(NS(=O)(=O)c2ccc(C(=O)NCc3ccc(Cl)c(Cl)c3)cc2)no1 | inactive |
| COc1ccc(C(=O)N(Cc2ccccc2)Cc2ccccc2)cc1COc1ccc(NC(C)=O)cc1 | inactive |
| CN(Cc1ccco1)c1ncnc2ccc(-c3ccc4c(ccn4C)c3)cc12 | inactive |
| CC(C)(C)OC(=O)Cc1nnc(CNC(=O)c2ccccc2)s1 | inactive |
